Assay outcomes: PubChem, Sanford-Burnham Center for Chemical Genomics
Most compounds without a hit are left out; they make up all but 2% or so of the library.
GC-B act – GC-B (human) receptor activation; P20594; HEK293-GC-B cells, CNP EC30, cGMP TR-FRET; 0% at EC30 CNP, 100% saturating CNP; activation, % at 10 µM; 0.11% of 370,000 active; AID 1920062;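 active means activation at 10 µM reaching about 35% in either raw or pattern-adjusted values, limit read from the data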
NPR1 activator – GC-A (human) enzyme activation | P16066 | HEK293 GC-A cells, cGMP TR-FRET, EC30 ANP; 0% at EC30 ANP, 100% saturating ANP | activation, % at 10 µM | 0.14% of 370,000 active | AID 1671463; in the data active means activation above about 40%
Neddyl block – cullin neddylation inhibition; P61081+Q13564; TR-FRET cullin neddylation, biochemical; inhibition, % at 25 µM; 0.58% of 360,000 active; AID 651699; in the data active means inhibition above about 36%
PfGluPho inh – PfG6PD (Plasmodium falciparum) enzyme inhibition; 0.78% of 350,000 active; PfGluPho enzyme, NADPH resazurin-diaphorase fluorescence; inhibition, % at 20 µM; AID 504690;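 active means inhibition reaching at least a set limit at 20 µM in the primary screen, cut at about 59% in these data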;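 further: 0% = DMSO wells with substrate and 100% = DMSO wells lacking glucose-6-phosphate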
APOBEC3A inh – blocks human APOBEC3A ssDNA deamination; P31941; recombinant A3A, FAM/TAMRA ssDNA deamination fluorescence; inhibition, % at 20 µM; 0.41% of 330,000 active; AID 493011;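 active means at least 40% inhibition at 20 µM here, with at most 30% in a related deaminase screen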;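 further: plate controls were A3A with DMSO for no effect and wells lacking A3A enzyme for full effect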
Target sequence (P31941 whole entry, looked up): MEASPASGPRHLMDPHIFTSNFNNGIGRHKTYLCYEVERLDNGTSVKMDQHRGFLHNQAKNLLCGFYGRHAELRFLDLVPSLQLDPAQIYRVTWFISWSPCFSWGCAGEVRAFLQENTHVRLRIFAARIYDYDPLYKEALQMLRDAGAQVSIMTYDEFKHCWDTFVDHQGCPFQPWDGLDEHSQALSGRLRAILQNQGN
A3G deaminase – blocks human APOBEC3G single-stranded DNA deamination; inhibition, % at 20 µM; Q9HC16; recombinant A3G, ssDNA deamination FAM/TAMRA fluorescence; AID 493012; 0.28% of 330,000 active;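 active means inhibition of at least 40% at 20 µM, with no more than 30% in the related APOBEC3A deaminase screen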;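 further: plate controls were DMSO wells with A3G for no effect and wells lacking A3G enzyme for full effect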
Target sequence (Q9HC16 whole entry, looked up): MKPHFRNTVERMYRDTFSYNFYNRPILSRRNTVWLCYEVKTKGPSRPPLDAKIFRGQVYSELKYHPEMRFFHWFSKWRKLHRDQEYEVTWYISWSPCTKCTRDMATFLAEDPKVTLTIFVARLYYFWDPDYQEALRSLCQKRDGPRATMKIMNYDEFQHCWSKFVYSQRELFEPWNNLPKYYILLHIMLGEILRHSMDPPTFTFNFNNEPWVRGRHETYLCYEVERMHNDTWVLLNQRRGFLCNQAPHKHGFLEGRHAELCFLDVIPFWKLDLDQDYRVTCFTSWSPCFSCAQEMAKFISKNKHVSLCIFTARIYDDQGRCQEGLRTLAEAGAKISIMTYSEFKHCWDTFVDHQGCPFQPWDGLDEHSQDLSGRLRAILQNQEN
Neddyl conf – cullin neddylation inhibition, confirmation | shares compounds with Neddyl block | TR-FRET cullin neddylation biochemical assay | calls only at 25 µM | 13% of 1,800 active; in the data active means inhibition above about 40%;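 further: neddylation substrate is the cullin 1 ring ligase complex with SKP2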
* = called active by the depositor; i = inactive; . = no result given; + = active, no number; ! = not confirmed by another sample.

SMILES | GC-B act | NPR1 activator | Neddyl block | PfGluPho inh | APOBEC3A inh | A3G deaminase | Neddyl conf
COc1ccc(-c2cc(C(=O)NN=C/C(C)=C/c3ccccc3)[nH]n2)cc1 | -9 | -2 | . | . | . | . | .
CC1CCN(S(=O)(=O)c2ccc3c(c2)C(=NO)c2cc(S(=O)(=O)N4CCC(C)CC4)ccc2-3)CC1 | 6 | 7 | 39* | -32 | 2 | 8 | i
CC(c1ccc(NC(=O)OC(C)(C)C)cc1)c1cn(C)c2ccccc12 (stereo unspecified) | 1 | 0 | . | . | . | . | .
COc1cccc(OCc2nn[nH]n2)c1 | 6 | 1 | -4 | -9 | 1 | 0 | .
O=C(COc1ccccc1F)N1N=C(c2cccs2)CC1c1ccco1 (stereo unspecified) | -3 | 1 | 47* | 15 | 9 | -3 | i
CC(C)(CNC(=O)c1ccccc1NS(C)(=O)=O)N1CCCCC1 | 3 | 0 | 45* | 1 | -1 | -8 | i
Cc1ccccc1CS(=O)(=O)Cc1ccc(C(=O)Nc2cccc(Cl)c2F)o1 | 10 | 2 | . | . | . | . | .
N#Cc1ccc(-c2ccc(OCC(=O)Nc3cccnc3)cc2)cc1 | -1 | 9 | 38* | 1 | -1 | -6 | i
CCc1ccc(-c2ccc3nnc(SC)n3n2)cc1 | 0 | 2 | 35 | 14 | -6 | -8 | .
CCCCCCCCN1C(=O)[C@@H](CC(=O)N2CCOCC2)C[C@@]2(C(=O)OC)C1=C[C@H](C(C)C)O[C@@H]2C1CC1 | -3 | 1 | . | . | . | . | .
CCOc1ccccc1C(=O)Nc1cc2c(cc1N1CCCC1)n(CC)c(=O)n2CC | -3 | 4 | 46* | 14 | -7 | -7 | i
O=C1C2CC3N1CCC31c3ccccc3-n3c1c2ccc3=O (stereo unspecified) | 2 | 2 | 45* | 7 | . | . | +
O=C(NC1CCCCC1)N(CCN1CCOCC1)Cc1cc2cc3c(cc2[nH]c1=O)OCCO3 | -4 | 0 | 47* | 9 | 1 | -3 | +
CC(C)Oc1cccc(-c2csc(N3CCC(C(N)=O)CC3)n2)c1 | 2 | 1 | . | . | . | . | .
C[C@H]1[C@@H](NC(=O)Cc2ccsc2)CC[C@@]23CCCN2C(=O)CCC[C@@H]13 | 2 | 0 | . | . | . | . | .
CC(C)[C@H]1COc2c3ccccc3nn21 | -3 | 2 | . | . | . | . | .
COc1ccc2cc(/C=C3\SC(=S)NC3=O)c(N3CCOCC3)nc2c1 | -7 | 8 | -23 | -15 | -4 | -8 | .
O=S(=O)(c1cc2ccccc2s1)n1c(CN2CCOCC2)nc2ccccc21 | -8 | -3 | . | . | . | . | .
O=C(N/N=C\c1cc(Br)cs1)c1ccncc1 | -4 | 3 | -14 | 2 | -5 | -9 | .
O=c1c2c(nc3n1CCS3)c1cc(F)ccc1n2Cc1cc(=O)n2cc(Cl)ccc2n1 | . | . | . | 62* | -1 | -5 | .
CC(C)NC(=O)N[C@H]1C[C@@H]2O[C@H](CO)CC[C@@H]2O[C@@H]1CCc1ccc(-c2ccc(F)cc2)cc1 | -1 | 8 | . | . | . | . | .
Cc1c(OC(C)C(=O)NCc2ccccn2)ccc2c3c(c(=O)oc12)CCC3 (stereo unspecified) | -1 | 1 | 54* | 9 | -6 | -6 | +
Cc1ccc(C)c(NS(=O)(=O)c2c(C)nn(C)c2C)c1 | 0 | 1 | 7 | 1 | 1 | -1 | .
COc1cccc(OCCNc2ccc([N+](=O)[O-])cn2)c1 | -1 | -3 | -37 | 2 | -2 | -9 | .
CCOc1ccc(-n2c(O)c(/C=N/NC(=O)C3COc4ccccc4O3)c3ccccc3c2=O)cc1 (stereo unspecified) | 1 | 6 | 42* | -31 | -2 | -7 | i
SMILES | GC-B act | NPR1 activator | Neddyl block | PfGluPho inh | APOBEC3A inh | A3G deaminase | Neddyl conf
COCCn1c(C)cc(/C=C(\C#N)C(=O)OCC(=O)Nc2ccc(S(N)(=O)=O)cc2)c1C | -5 | -1 | 40* | 6 | 29 | -6 | +
CC(=O)CC[C@H]1CC[C@]2(CCCN(Cc3nccn3C)C2)O1 | -5 | 1 | . | . | . | . | .
COc1ccc(S(=O)(=O)N2CCc3ccccc32)cc1OC | -1 | 3 | 3 | 28 | 4 | -1 | .
O=C1c2ccccc2/C(=C\c2ccc3[nH]ccc3c2)N1c1ccccc1 | 5 | -1 | . | 20 | -4 | -7 | .
CN1/C(=C\C(=O)COC(=O)c2ccccc2O)C(C)(C)c2ccccc21 | 2 | 4 | 34 | 27 | 1 | -2 | .
CCOc1ccc2[nH]c(=O)c(CN(CCO)C(=O)CC)cc2c1 | 3 | -4 | 40* | -19 | 2 | 2 | +
O=S(=O)(c1cccs1)N1CN(Cc2ccccc2)c2nc3ccccc3nc21 | -5 | 6 | 41* | 40 | -14 | -1 | i
CC(=O)NC(c1ccc(C(C)C)cc1)c1c(O)ccc2ccccc12 (stereo unspecified) | -7 | 47* | 23 | 22 | -3 | 3 | .
COCCNC(=O)C[C@H]1CC[C@H]2[C@@H](COc3ccc(NC(=O)Nc4cccc(F)c4)cc3C(=O)N2C)O1 | 2 | 5 | . | . | . | . | .
COCc1cc(N2CCNC[C@@H]2C)ccc1N1CCN(Cc2ccccc2)[C@H](C)C1 | 1 | 3 | . | . | . | . | .
O=c1oc2ccccc2cc1-c1cn2cccnc2n1 | -8 | 4 | 43* | -1 | -2 | -5 | +
Cc1nnc(SCc2cc(=O)oc3cc(O)ccc23)n1Cc1ccccc1 | -4 | -2 | 54* | 4 | 3 | -8 | i
Cc1cc(=O)oc2c(C)c(OC3CCCCC3=O)ccc12 (stereo unspecified) | -6 | -1 | 44* | 9 | -1 | -7 | +
COc1ccc(/C=C2/CCC(CN3CCOCC3)C2=O)cc1 (stereo unspecified) | -10 | -26 | -6 | 76* | . | . | .
CCN(C)c1nc(C)nc2c1nnn2Cc1ccccc1 | 0 | 5 | . | . | . | . | .
CCOC(=O)N1CCN(CCC(=O)Nc2ccc(C)cc2)CC1 | 3 | 4 | -1 | 8 | -4 | -8 | .
CCCOc1ccc(F)cc1-c1cc(C(=O)Nc2ccc(OC)cc2C)[nH]n1 | 62* | 58* | 7 | . | . | . | .
COc1ccc(S(=O)(=O)N2CCOCC2)cc1NC(=O)COc1ccc2c(C)cc(=O)oc2c1 | 5 | 1 | 32 | 2 | 4 | 0 | .
COc1ccc(-c2nc3c(n2O)CCC/C3=N\O)cc1 | 3 | 0 | 45* | 1 | -1 | -5 | i
COc1cc2c(cc1OC)-c1cc(NCc3ccccn3)nc(=O)n1CC2 | 1 | 5 | 39* | 17 | 3 | -4 | +
